According to publication PMC4336329 (PLoS ONE, 2015):
About 14,000 (4.5%) of roughly 310,000 compounds showed an effect of 50% or more. The effect is printed as a negative number. Shown is part of a subset that was picked to be rich in strong results.

Biological target: human ether-à-go-go-related gene (hERG) potassium channel (human, UniProt Q12809)
Experiment: primary screen, population patch clamp on CHO cells stably expressing hERG; higher = less effect of the substance
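Note: peak tail current of the secondary pulse compared with the same well before compound.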

human ether-à-go-go-related gene (hERG) potassium channel, sequence (Q12809 whole entry, looked up): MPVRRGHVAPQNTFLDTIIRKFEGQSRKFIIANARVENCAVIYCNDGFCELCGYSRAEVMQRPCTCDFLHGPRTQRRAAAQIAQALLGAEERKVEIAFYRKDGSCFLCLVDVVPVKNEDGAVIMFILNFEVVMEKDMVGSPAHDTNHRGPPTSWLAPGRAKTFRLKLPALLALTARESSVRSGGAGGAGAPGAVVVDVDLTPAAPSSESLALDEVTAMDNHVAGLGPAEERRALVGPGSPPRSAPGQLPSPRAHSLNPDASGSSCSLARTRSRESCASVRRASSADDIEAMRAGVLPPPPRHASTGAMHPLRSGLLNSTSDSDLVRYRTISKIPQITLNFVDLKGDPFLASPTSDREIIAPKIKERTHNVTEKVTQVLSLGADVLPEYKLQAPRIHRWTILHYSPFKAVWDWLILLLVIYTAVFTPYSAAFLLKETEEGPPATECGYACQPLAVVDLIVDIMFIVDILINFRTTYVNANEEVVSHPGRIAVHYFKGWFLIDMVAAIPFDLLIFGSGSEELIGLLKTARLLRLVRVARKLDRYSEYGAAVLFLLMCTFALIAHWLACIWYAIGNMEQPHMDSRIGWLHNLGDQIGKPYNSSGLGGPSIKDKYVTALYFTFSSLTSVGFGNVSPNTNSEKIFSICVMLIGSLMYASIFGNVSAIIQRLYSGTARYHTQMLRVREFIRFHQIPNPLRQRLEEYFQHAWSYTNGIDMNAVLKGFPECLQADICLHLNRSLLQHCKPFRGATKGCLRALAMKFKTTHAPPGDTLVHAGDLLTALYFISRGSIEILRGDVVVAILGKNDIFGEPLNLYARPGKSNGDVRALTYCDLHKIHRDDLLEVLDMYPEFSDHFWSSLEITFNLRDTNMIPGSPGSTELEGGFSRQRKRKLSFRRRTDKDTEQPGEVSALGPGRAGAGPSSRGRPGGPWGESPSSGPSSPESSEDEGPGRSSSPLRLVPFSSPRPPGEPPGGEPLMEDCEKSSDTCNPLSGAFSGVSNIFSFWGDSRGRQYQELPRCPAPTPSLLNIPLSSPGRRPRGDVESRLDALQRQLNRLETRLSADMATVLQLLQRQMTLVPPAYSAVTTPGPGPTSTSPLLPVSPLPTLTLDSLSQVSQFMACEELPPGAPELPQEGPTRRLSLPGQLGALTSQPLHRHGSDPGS

Row | SMILES | hERG current change (%, negative = inhibition) at 10uM [%]
1 | CCC(CC)COC(=O)C(C#N)c1nc2ccccc2nc1N1CCOCC1 (stereo not shown) | -7.91
2 | CSc1nnnn1CCn1nnnc1SC | 10.1
3 | N#Cc1ccccc1Sc1ccccc1C(=O)NCC(c1ccco1)N1CCCC1 (stereo not shown) | -27.9
4 | COc1ccc(N2CCN(C(=O)c3ccc(NS(=O)(=O)c4ccc(F)c(F)c4)cc3)CC2)cc1 | -44.3
5 | COCCNC(=O)c1cc2c(=O)n3cccc(C)c3nc2n1C | 11.7
6 | O=C1CCCCC1Sc1nnc(Nc2ccccc2)s1 (stereo not shown) | -7.47
7 | COCCN(C(=O)COC(=O)c1cccc2ccccc12)c1c(N)n(Cc2ccccc2)c(=O)[nH]c1=O | -0.159
8 | CN(C)CCCOC(=O)c1ccccc1Cl.Cl | -0.792
9 | Cc1cc(N2CCCC2=O)ccc1S(=O)(=O)Nc1c(C)nn(C)c1C | 12.3
10 | CCN1CCCC1CN(Cc1cc2ccc(C)c(C)c2[nH]c1=O)C(=O)Nc1ccccc1OC (stereo not shown) | -63.3
11 | COc1ccc(C(CNC(=O)CNC(=O)c2cccc(Cl)c2)N2CCCC2)cc1 (stereo not shown) | -33.8
12 | CN1CCCN(S(=O)(=O)c2cccc(C#N)c2)CC1.Cl | 6.61
13 | Cc1ccc(C2CC(=O)C(C=NCCN3CCN(C(=S)Nc4ccccc4)CC3)=C(O)C2)cc1 (stereo not shown) | -26.4
14 | CC1CCN(CCCNC(=O)c2cc3sccc3n2C)CC1 | -57.3
15 | CCOC(=O)C1CCCN(C(=O)c2cccc(N3C(=O)c4ccccc4C3=O)c2)C1 (stereo not shown) | -18.4
16 | CCNS(=O)(=O)c1ccc(CCC(=O)NCc2ccc(C)cc2)cc1 | -53.1
17 | O=C(c1cccc(C(F)(F)F)c1)C1CCCN(Cc2ccccc2O)C1 (stereo not shown) | -29
18 | CCOC(=O)CC(=O)NC1(Cc2ccc(O)cc2)CCCCC1 | 1.06
19 | Cc1cccc(NS(=O)(=O)c2ccc(C)c(C(=O)NCC(c3ccccc3)N(C)C)c2)c1 (stereo not shown) | -14.2
20 | CCCC(=O)N(CCN(Cc1ccccc1)C(=O)CCC)Cc1ccccc1 | -42.5
21 | COc1ccccc1NC(=O)CSc1nnc(-c2ccoc2C)n1CCc1ccccc1 | -64.8
22 | O=C(COC(=O)c1cc([N+](=O)[O-])ccc1N1CCOCC1)c1ccc(F)cc1 | -55.9
23 | Cc1ccc(NC(=O)C(=O)NCc2ccc(/C=N/NC(=O)c3c(C)nc4ccccn34)o2)cc1 | 1.37

Row | SMILES | hERG current change (%, negative = inhibition) at 10uM [%]
24 | COc1ccc(C(Sc2ccccc2)c2ccccc2)cc1OC (stereo not shown) | 7.26
25 | CCOc1ccc2nc(COC(=O)c3ccco3)c(C(C)=O)[n+]([O-])c2c1 | 0.493
26 | COC(=O)N/N=C\c1cc(Br)ccc1OCc1ccccc1 | -6.55
27 | CSc1cccc(NC(=S)N(CCCN2CCCC(C)C2)Cc2cccs2)c1 (stereo not shown) | -75.6
28 | Cc1oc2ccc(O)c(CN3CCOCC3)c2c1C(=O)c1ccc(Cl)cc1 | -41
29 | Cc1cccc(-n2c(C)cc(/C=N/n3cnnc3)c2C)c1 | -0.869
30 | CSc1ccc(CN(C)CC(=O)Nc2ccccc2Br)cc1 | 17.3
31 | COC(C(=O)Nc1ccc(S(=O)(=O)Nc2c(C)cccc2C)cc1)c1ccccc1 (stereo not shown) | -74.6
32 | O=C(Cc1ccccc1)N1CCN=C1SCc1cccc([N+](=O)[O-])c1 | -22.6
33 | COCCNC(=O)Nc1ccc2c(c1)N(C)C(=O)CS2 | 11.5
34 | Cc1c(Cl)cccc1NC(=O)C1COc2ccccc2O1 (stereo not shown) | 8.79
35 | COc1ccc2c(c1)CC/C(=C\C=C\c1ccccc1OC)C2=O | 8.8
36 | CCOc1ccc(N2C(=O)C3ON(c4ccccc4)C(c4cccs4)C3C2=O)cc1 (stereo not shown) | 7.35
37 | CCCCOc1c(Br)cc(CNCCCN2CCOCC2)cc1OC.Cl | -35
38 | COc1ccc(OC)c(NC(=O)CN2CCC(NC(=O)c3ccccc3C)CC2)c1 | -12.3
39 | O=C(Nc1ccc2cn[nH]c2c1)c1ccc(S(=O)(=O)N2CCOCC2)cc1 | -19.7
40 | CCOC(=O)C1=C(COC(=O)CCOc2ccccc2C)NC(=O)NC1C (stereo not shown) | -28.4
41 | CCCC(C)NC(=O)COC(=O)c1ccc(Cl)c(S(N)(=O)=O)c1 (stereo not shown) | 8.02
42 | COc1cccc(-c2nn[nH]n2)c1O | 9.02
43 | COc1ccc(OC)c(NS(=O)(=O)c2ccc(-c3coc(C)n3)cc2)c1 | 0.503
44 | CC1=NN(c2ccccc2)C(=O)/C1=C/c1c(O)n(-c2ccc(F)cc2)[nH]c1=O | 46
45 | CC(C)CNc1ncnc2c1sc1nc(N3CCOCC3)c3c(c12)CC(C)(C)OC3 | -4.77
46 | Cn1ncc(Cl)c1C(=O)Nc1cc(C(F)(F)F)ccc1F | 29.5

Row | SMILES | hERG current change (%, negative = inhibition) at 10uM [%]
47 | CCC(=O)NC(C)c1nc2ccccc2n1C (stereo not shown) | 1.29
48 | CCOC(=O)CC(=O)Nc1ccc(Br)cc1C(=O)O | -11.3
49 | Cc1ccccc1NC(=S)NC(C)C(c1cccs1)N1CCOCC1 (stereo not shown) | 2.05
50 | Cn1c(-c2ccc3c(c2)OCO3)cnc1NCc1ccccc1.O=C(O)C(=O)O | -60
51 | CC(=O)OC1COC(n2c(O)c(N=NC(N)=S)c3ccccc32)C(OC(C)=O)C1OC(C)=O (stereo not shown) | 15.8
52 | CCOCc1c(C(=O)N2CCN(Cc3ccc(Br)s3)CC2)oc2ccccc12 | -30.9
53 | Cc1nnc(SCC2=C(C(=O)O)N3C(=O)C(NC(=O)Cn4ncc(Cl)c4C)C3SC2)s1 (stereo not shown) | 26.9
54 | CC1(C)O[C@@H]2[C@H](O1)[C@@H](COS(=O)(=O)[O-])O[C@H]2n1cnc2c(N)ncnc21.[K+] | 15.7
55 | CCCc1cc(-n2cnc3ccccc32)n2c(nc3ccccc32)c1C#N | -50.1
56 | O=C(/C=C/c1cccnc1)c1ccc([N+](=O)[O-])cc1 | -42.3
57 | C=CCn1cc(C(=O)NCCCN(CC)CC)c(=O)c2cc(S(=O)(=O)N3CCC(C)CC3)ccc21 | -53.7
58 | CCOc1cc2c(cc1OCC)-n1cccc1C(c1ccc(OC)cc1)NC2.Cl (stereo not shown) | -48.1
59 | Cc1occc1C(=O)n1nnc2ccccc21 | -7.48
60 | CN(CCOc1ccccc1)C(=O)C1CCN(C(=O)c2ccc(Cl)cc2)CC1 | -47.9
61 | Cc1ccc(SCc2ccc(C(=O)N3CCCCC3)cc2)cc1 | 1.58
62 | COc1ccc(C(=O)NNC(=O)C23CC4CC(CC(C4)C2)C3)cc1OC | 0.327
63 | CCN(CC)N=Nc1ccc(S(=O)(=O)N2CCSC2C(=O)[O-])cc1.[K+] (stereo not shown) | 28.2
64 | CCc1ccc2nc(N(CCCN(C)C)C(=O)c3ccc(S(=O)(=O)N(C)C4CCCCC4)cc3)sc2c1.Cl | 8.35
65 | COC(=O)C1=C(CCc2ccccc2)NC(=O)NC1c1ccc(Cl)cc1 (stereo not shown) | -9.59
66 | Nc1[nH]n2c(=O)cc(-c3ccccc3)nc2c1N=Nc1ccccc1 | 11
67 | O=C(CSc1nc2ccccc2[nH]1)N1CCN(c2ccccc2)CC1 | -0.235
68 | C/C(=N\NC(=O)c1cc(-c2cccnc2)nc2ccccc12)c1ccccc1O | 0.355
69 | COc1ccc(-c2cc(C(F)(F)F)nc(N3CCOCC3)n2)cc1 | 18.9

Row | SMILES | hERG current change (%, negative = inhibition) at 10uM [%]
70 | CN1CCN(c2ccc([N+](=O)[O-])cc2C(=O)N2CCCCC2)CC1 | -7.66
71 | CCC1CCCCN1CC(=O)c1c(C)[nH]c2ccccc12 (stereo not shown) | -27.4
72 | Cc1ccc(NC(=O)c2cc([N+](=O)[O-])ccc2NCc2cccnc2)cc1 | -82.7
73 | COCCN(Cc1cc2cc3c(cc2nc1Cl)OCO3)C(=O)c1cccc(C)c1 | -64.3
74 | CCN1CCN(Cc2ccc(NC(=O)c3cc(NC(=O)C(=O)c4c[nH]c5ccccc45)cc(OC)c3)cc2C(F)(F)F)CC1 | 8.1
75 | CCN1CCN(C(c2ccc(F)cc2)c2nnnn2Cc2cccs2)CC1 (stereo not shown) | -59.4
76 | O=C(O)CCN1CCc2ccccc21 | 9.02
77 | CC(C)CNC(=O)c1ccccc1-c1ccccc1C(=O)O | 19.5
78 | CCn1c(N2CCN(S(=O)(=O)c3ccccc3C(F)(F)F)CC2)nc2ccccc21.Cl | -39.6
79 | Nc1nc2n(n1)C(c1c(F)cccc1Cl)CC(c1ccc(F)cc1)N2 (stereo not shown) | -62.4
80 | c1coc(CNc2nc(-c3ccncc3)cs2)c1 | -3.17
81 | C/C(=N\NC(=O)CNc1ccc(F)cc1)c1cc2ccccc2o1 | -26.6
82 | Cc1ccc(S(=O)(=O)N2CCN(C(=O)CN3C(=O)NC4(CCCCC4)C3=O)CC2)c(C)c1 | 1.52
83 | Oc1nc(Nc2ccc(Cl)cc2Cl)sc1/C=C1\C=Nc2ccccc21 | 9.08
84 | Cc1nn2c(NCc3ccccn3)c3c(nc2c1-c1ccccc1)CCC3 | -51
85 | CCC1CCCCN1C(=O)CSc1nnc(CNC(=O)c2c(F)cccc2Cl)o1 (stereo not shown) | 10.7
86 | Cc1ccc(Nc2cc(-n3nc(C)cc3C)ncn2)c(C)c1 | -3.97
87 | OC(CN1CCN(C(c2ccccc2)c2ccccc2)CC1)c1ccccc1 (stereo not shown) | -30.8
88 | COC(C[C@H]1O[C@H]1C(=O)[C@H](C)OCc1ccccc1)OC | 14.5
89 | Cc1oc(-c2cccc(C(F)(F)F)c2)nc1CN1CCN(c2ccccn2)CC1 | -52.5
90 | Cc1ccc(NC(=O)CSc2ccc3nnc(CCNC(=O)c4ccccc4)n3n2)c(C)c1 | -18
91 | O=C(CSc1ccc2nnc(-c3cccnc3)n2n1)c1ccccc1 | -70
